A number with no mark means an inactive call. Records with an inconclusive call do not appear. Calls of active or inactive are those of the source. Unless noted, the call rests on the fitted dose curve; in most records, active means well fitted curve in the direction sought with a large enough effect in the repeat runs; inconclusive means weak or mixed curves; inactive means no such curve, though single readings can be large; an effect the other way counts as inactive or inconclusive.

Experimental findings from PubChem BioAssay (Tox21) are described below.

Assay [1] addresses Progesterone receptor (Homo sapiens) (UniProt P06401). In words: qHTS assay to identify small molecule agonists of the progesterone receptor (PR) signaling pathway (AID 1346784; calls by dose curve; further: nearly all actives have a fitted effect of over 30% in size). The gist of the method: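 The screen uses PR-UAS-bla HEK 293T cells in charcoal-stripped serum (2%). Compounds are applied for 16 hr at 37C after a 6 hr pre-incubation, and reporter activity is detected with a FRET beta-lactamase substrate after 2 hr at room temperature.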
For orientation: In qHTS, concentration-response curves come from the screen itself.

The target is the same in assay [2]. Put plainly: qHTS assay to identify small molecule antagonists of the progesterone receptor (PR) signaling pathway (AID 1346795; active means well fitted inhibition curve with a large enough effect in the signal ratio in the repeat runs, not every such curve was filed as active; the % refers to the signal ratio). The gist of the method: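 After 6 hr plating at 37C in 2% stripped-serum medium, PR-UAS-bla HEK293T cells got compounds, then 1 nM R5020. Sixteen hours later, LiveBLAzer substrate was applied for 2 hr at room temperature and fluorescence was recorded.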

Assay [3] is described as follows: qHTS assay to identify small molecule antagonists of the progesterone receptor (PR) signaling pathway - cell viability counter screen (AID 1346798). Further: nearly all actives have a fitted effect of over 50% in size. Further: potency means the concentration at half of the fitted maximal effect. The gist of the method:
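Viability was determined by ATP-based luminescence (CellTiter-Glo) in PR-UAS-bla HEK293T cells cultured in 2% charcoal-stripped serum and incubated 16 hr with compounds under R5020 stimulation.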

The nature of assay [4]: qHTS assay to identify small molecule agonists of the progesterone receptor (PR) signaling pathway - cell viability counter screen (AID 1346799; calls by dose curve; further: nearly all actives have a fitted effect of over 45% in size). The gist of the method:
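Viability was scored by ATP luminescence (CellTiter-Glo, 30 min, room temperature) in the same wells used for the reporter readout, after 16 hr compound exposure of PR-UAS-bla HEK293T cells.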

The nature of assay [5]: qHTS assay to identify small molecule antagonists of the TGF-beta/Smad signaling pathway - cell viability counter screen (AID 1346824). Further: nearly all actives have a fitted effect of over 50% in size. Further: potency means the concentration at half of the fitted maximal effect. The gist of the method: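 SBE-bla HEK 293T cells, incubated overnight, then compound plus 0.25 ng/mL TGF-beta1 (stock added) for 5 hr at 37 C. Viability was read in the same wells by CellTiter-Glo luminescence after 30 min at room temperature.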

Assay [6] in a line: qHTS assay to identify small molecule agonists of the TGF-beta/Smad signaling pathway - cell viability counter screen (AID 1346829). Further: top concentration of the series differs between compounds; nearly all actives have a fitted effect of over 45% in size. The gist of the method:
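Luminescence from CellTiter-Glo, read after a 30 min room-temperature incubation, gives cell viability of SBE-bla HEK 293T cells treated 5 hr with compounds at 37 C.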

Assay [7] is described as follows: qHTS assay to identify small molecule agonists of the TGF-beta/Smad signaling pathway (AID 1346859; active means well fitted activation curve with a large enough effect in the signal ratio in the repeat runs, not every such curve was filed as active; the % refers to the signal ratio; further: series mostly up to about 77 µM). The gist of the method:
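Dual-wavelength fluorescence (460/530 nm emission) quantified beta-lactamase expression under the Smad binding element in HEK 293T cells following 5 hr compound treatment at 37 C.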

In assay [8] the target is Thyrotropin-releasing hormone receptor (Homo sapiens) (UniProt P34981). Put plainly: qHTS assay to identify small molecule antagonists of the thyrotropin-releasing hormone receptor (TRHR) signaling pathway (AID 1346877; active means well fitted inhibition curve with a large enough effect in the repeat runs, not every such curve was filed as active; further: series mostly up to about 51 µM). The gist of the method:
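TRHR-expressing HEK293 cells were seeded, cultured 18 h at 37 °C, then loaded with calcium dye for 2 h. Compounds were pre-incubated 5 min at room temperature before 1 nM TRH (final) was added, and kinetic fluorescence was recorded for 3 min.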

Assay [9] has the same target. Put plainly: qHTS assay to identify small molecule agonists of the thyrotropin-releasing hormone receptor (TRHR) signaling pathway (AID 1346891; calls by dose curve; further: series mostly up to about 58 µM). The gist of the method: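 Kinetic fluorescence (3 min, 1 s intervals) reported intracellular calcium after compound transfer onto TRHR-Hek293 cells pre-loaded with dye for 2 h at 37 °C.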
Assay [10] is described as follows: Human pregnane X receptor (PXR) small molecule agonists, qHTS cell viability counter screen (AID 1346977). Further: nearly all actives have a fitted effect of over 50% in size. Further: potency means the concentration at half of the fitted maximal effect. The gist of the method: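 HepG2 cells stably carrying the PXR-Luc reporter are cultured with 5% charcoal-stripped FBS and treated with compounds for 24hr. CellTiter-Fluor is added at 23hr and fluorescence is read after 1hr.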
The nature of assay [11]: Caspase-3/7 induction in HepG2 cells by small molecules, qHTS assay (AID 1346978). Further: nearly all actives have a fitted effect of over 15% in size. The gist of the method:
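Wild-type HepG2 cells, 2,000/well, settled 5 hr at 37 C and 5% CO2, then compound-treated for 17 hr; caspase-3/7 activity read by luminescent Caspase-Glo 3/7 after 30 min at room temperature.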

The nature of assay [12]: Caspase-3/7 induction in CHO-K1 cells by small molecules, qHTS assay (AID 1346980). Further: nearly all actives have a fitted effect of over 15% in size. The gist of the method: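 Wild-type CHO-K1 cells exposed to compounds for 17hr at 37 C, 5% CO2. Caspase-3/7 activity then measured by Caspase-Glo 3/7 luminescence after 30min at room temperature.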
For assay [13], the target named is Nuclear receptor subfamily 1 group I member 2 (Homo sapiens) (UniProt O75469). In words: Human pregnane X receptor (PXR) small molecule agonists, qHTS assay (AID 1346982). Further: nearly all actives have a fitted effect of over 35% in size. Further: potency means the concentration at half of the fitted maximal effect. The gist of the method: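 PXR-Luc HepG2 cells (CYP3A4 promoter-driven luciferase) were seeded in medium with 5% charcoal-stripped FBS, left 5 hr at 37 C, then exposed to compounds in DMSO for 24 hr. Luminescence was read after ONE-Glo addition.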
Nuclear receptor subfamily 1 group I member 2 (Homo sapiens), sequence (O75469 whole entry, looked up): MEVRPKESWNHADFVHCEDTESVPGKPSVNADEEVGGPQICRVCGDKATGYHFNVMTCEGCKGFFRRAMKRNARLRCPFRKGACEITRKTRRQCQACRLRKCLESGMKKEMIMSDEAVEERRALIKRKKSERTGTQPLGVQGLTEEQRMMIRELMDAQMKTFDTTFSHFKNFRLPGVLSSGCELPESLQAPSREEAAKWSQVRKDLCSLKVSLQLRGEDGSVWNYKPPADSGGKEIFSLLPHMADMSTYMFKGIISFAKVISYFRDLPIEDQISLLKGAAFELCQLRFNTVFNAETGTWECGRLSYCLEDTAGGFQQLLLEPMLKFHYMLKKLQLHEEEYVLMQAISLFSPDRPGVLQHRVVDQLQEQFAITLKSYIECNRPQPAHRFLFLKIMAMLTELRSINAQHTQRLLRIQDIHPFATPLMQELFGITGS

For assay [14], the target named is Acetylcholinesterase (Homo sapiens) (UniProt P22303). In words: Acetylcholinesterase (AChE) small molecule antagonists: colormetric cell-based qHTS assay (AID 1347395; calls by dose curve; further: nearly all actives have a fitted effect of over 30% in size). The gist of the method: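 Quantitative HTS in attached SH-SY5Y cells: 30 min compound exposure, then 90 min with acetylthiocholine and DTNB at 37 C; colour from thiocholine reports AChE activity.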
Acetylcholinesterase (Homo sapiens), sequence (P22303 whole entry, looked up): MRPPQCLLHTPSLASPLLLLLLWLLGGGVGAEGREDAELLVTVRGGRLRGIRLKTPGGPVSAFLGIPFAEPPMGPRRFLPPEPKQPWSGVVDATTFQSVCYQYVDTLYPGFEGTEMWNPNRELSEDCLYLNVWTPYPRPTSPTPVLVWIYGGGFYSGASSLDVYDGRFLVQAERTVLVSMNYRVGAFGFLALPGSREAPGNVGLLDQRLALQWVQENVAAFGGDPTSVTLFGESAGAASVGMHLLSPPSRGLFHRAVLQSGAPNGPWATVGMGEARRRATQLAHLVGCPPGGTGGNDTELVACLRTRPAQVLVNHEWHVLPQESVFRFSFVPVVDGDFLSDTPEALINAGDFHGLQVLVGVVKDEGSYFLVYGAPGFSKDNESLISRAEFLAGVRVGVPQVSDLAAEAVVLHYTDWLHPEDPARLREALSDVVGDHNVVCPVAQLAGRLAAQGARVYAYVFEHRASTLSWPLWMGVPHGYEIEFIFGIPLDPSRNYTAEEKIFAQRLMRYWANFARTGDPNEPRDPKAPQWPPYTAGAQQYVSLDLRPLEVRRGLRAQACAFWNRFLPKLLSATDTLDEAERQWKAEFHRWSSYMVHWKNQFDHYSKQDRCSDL

Assay [15] can be described thus: Caspase-3/7 induction in CHO-K1 cells by small molecules, qHTS cell viability counter screen (AID 1346979). Further: nearly all actives have a fitted effect of over 35% in size. Further: potency means the concentration at half of the fitted maximal effect. The gist of the method:
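Seeding: 1,500 CHO-K1 cells/well. Rest: 5hr, 37C. Treatment: compounds in DMSO, 16hr. Read: CellTiter-Fluor, 1hr, fluorescence.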

Assay [16] can be described thus: Caspase-3/7 induction in HepG2 cells by small molecules, qHTS cell viability counter screen (AID 1346981). Further: nearly all actives have a fitted effect of over 30% in size. Further: potency means the concentration at half of the fitted maximal effect. The gist of the method:
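Wild-type HepG2 cells (2,000/well) were allowed to settle for 5 hr at 37 C, 5% CO2, then dosed with compounds in DMSO by pin transfer. After 16 hr at 37 C, CellTiter-Fluor was added and fluorescence read 1 hr later.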

Assay [17] has as its target Nuclear receptor subfamily 1 group I member 2 (Rattus norvegicus) (UniProt Q9R1A7). Put plainly: Rat pregnane X receptor (rPXR) activation by small molecules, qHTS assay (AID 1346983). Further: nearly all actives have a fitted effect of over 20% in size. Further: potency means the concentration at half of the fitted maximal effect. The settings on record: rPXR luciferase reporter cells, One-Glo luminescence, 24 h; max activation: hits give high values. The gist of the method: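 Cell-based rPXR activation assay: rPXR cells, 2,000 per well, rested 5hr at 37 C, then exposed to compounds in DMSO for 24 hr at 37 C. Luciferase activity read by One-Glo luminescence after 30 min at room temperature.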

In assay [18] the target is Nuclear receptor subfamily 1 group I member 2 (Homo sapiens) (UniProt O75469). Put plainly: CYP3A4 induction through human pregnane X receptor (PXR) by small molecules, qHTS assay (AID 1346984). Further: nearly all actives have a fitted effect of over 40% in size. Further: potency means the concentration at half of the fitted maximal effect. The gist of the method: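 DPX-2 cells (HepG2 co-transfected with PXR and CYP3A4 promoter-luciferase) treated with compounds 24 h at 37C; luciferin-IPA CYP3A4 substrate 3uM final added for 3 h, then One-Glo; luminescence read. qHTS format.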

Assay [19] has the same target. Put plainly: Human pregnane X receptor (PXR) activation by small molecules, qHTS assay (AID 1346985). Further: nearly all actives have a fitted effect of over 40% in size. Further: potency means the concentration at half of the fitted maximal effect. The gist of the method: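 DPX-2 cells (HepG2 co-transfected with a PXR response element and a CYP3A4-promoter luciferase construct) were seeded at 2,000 per well, rested 5 hr at 37C, then exposed to DMSO-dissolved compounds for 24 hr. Activation was read as luciferase luminescence.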

A short description of assay [20]: qHTS assay to identify small molecule agonists of the estrogen receptor alpha (ER-alpha) signaling pathway in the presence of an antagonist - cell viability counter screen (AID 1259386).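 Further: cells exposed to compounds for 22 h at 37 °C before the viability read; nearly all actives have a fitted effect of over 30% in size.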 Further: potency means the concentration at half of the fitted maximal effect. The gist of the method: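 VM7Luc4E2 cells (endogenous full-length ER-alpha, 4×ERE-luciferase) were held 5 days in phenol red-free medium with 10% charcoal-stripped FBS, plated, then given 10.0nM ICI-182,780 and compounds at 15 concentrations for 22hr at 37C; viability read by CellTiter-Fluor fluorescence.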
On the % scale 0 is the no-effect control and ±100 the full control effect.

Progesterone receptor (Homo sapiens), sequence (P06401 whole entry, looked up): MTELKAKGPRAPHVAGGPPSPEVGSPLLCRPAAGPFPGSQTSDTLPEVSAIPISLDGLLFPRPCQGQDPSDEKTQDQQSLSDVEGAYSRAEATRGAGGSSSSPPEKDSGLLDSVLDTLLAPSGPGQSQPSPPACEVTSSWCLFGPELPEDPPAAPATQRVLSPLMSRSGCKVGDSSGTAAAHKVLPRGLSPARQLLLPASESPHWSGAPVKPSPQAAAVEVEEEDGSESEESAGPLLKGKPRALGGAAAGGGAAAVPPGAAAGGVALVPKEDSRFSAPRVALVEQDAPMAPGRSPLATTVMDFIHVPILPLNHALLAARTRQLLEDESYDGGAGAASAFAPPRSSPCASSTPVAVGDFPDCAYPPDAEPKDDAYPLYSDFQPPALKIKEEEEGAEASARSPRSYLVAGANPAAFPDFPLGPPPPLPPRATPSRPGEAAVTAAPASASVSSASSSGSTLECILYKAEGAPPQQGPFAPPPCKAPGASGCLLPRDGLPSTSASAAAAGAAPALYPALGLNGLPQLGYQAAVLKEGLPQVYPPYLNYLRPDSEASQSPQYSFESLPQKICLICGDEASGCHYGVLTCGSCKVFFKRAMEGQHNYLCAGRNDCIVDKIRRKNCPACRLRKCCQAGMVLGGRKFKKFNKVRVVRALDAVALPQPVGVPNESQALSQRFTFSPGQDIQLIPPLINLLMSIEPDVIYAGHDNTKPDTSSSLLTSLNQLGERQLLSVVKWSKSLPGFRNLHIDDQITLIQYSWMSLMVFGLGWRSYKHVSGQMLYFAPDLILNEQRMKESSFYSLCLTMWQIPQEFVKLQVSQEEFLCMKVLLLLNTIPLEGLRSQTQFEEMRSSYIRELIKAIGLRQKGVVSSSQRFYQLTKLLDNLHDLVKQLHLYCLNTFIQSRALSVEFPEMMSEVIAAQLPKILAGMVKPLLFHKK
Nuclear receptor subfamily 1 group I member 2 (Rattus norvegicus), sequence (Q9R1A7 whole entry, looked up): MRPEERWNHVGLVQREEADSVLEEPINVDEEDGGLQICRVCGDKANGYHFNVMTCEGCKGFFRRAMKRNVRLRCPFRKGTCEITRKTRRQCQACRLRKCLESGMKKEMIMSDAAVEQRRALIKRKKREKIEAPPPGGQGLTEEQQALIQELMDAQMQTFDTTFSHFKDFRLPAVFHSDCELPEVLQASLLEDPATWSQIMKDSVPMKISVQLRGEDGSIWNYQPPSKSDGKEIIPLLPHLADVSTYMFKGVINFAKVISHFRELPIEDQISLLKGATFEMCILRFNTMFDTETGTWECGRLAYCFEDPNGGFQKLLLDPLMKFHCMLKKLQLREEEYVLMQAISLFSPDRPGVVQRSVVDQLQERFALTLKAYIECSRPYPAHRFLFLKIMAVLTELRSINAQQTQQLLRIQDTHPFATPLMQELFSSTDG
Thyrotropin-releasing hormone receptor (Homo sapiens), sequence (P34981 whole entry, looked up): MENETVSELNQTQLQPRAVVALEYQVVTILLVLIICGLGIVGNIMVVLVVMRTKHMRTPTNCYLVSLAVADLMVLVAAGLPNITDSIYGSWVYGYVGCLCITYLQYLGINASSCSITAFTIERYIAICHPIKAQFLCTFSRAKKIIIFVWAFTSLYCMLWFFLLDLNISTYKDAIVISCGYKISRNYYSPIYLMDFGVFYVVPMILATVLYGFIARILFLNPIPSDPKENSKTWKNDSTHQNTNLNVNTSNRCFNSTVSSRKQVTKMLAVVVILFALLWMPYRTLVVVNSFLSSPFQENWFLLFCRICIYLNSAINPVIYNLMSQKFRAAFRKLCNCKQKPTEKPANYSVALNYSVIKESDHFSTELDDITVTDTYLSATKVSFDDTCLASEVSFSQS

In the case of `Fc1cc(Br)ccc1CBr`, the Potency result in assay [1], in [2], in assay [3], in assay [4], in [5] and in [10] was “inactive” in each case. In addition, the Potency entry in [11], in [12], in assay [13] and in [14] was “inactive” throughout. In addition, the call in [6], in [7], in assay [8] and in assay [9] was inactive.
`COCC(=O)N(c1c(C)cccc1C)N1CCOC1=O`: the Potency result in assay [1], in [2], in [3], in [4], in assay [5] and in assay [10] was “inactive” in each case. For the same compound, the Potency entry in assay [11], in assay [15], in [12], in assay [16], in [13] and in assay [14] was “inactive” throughout. For the same compound, the call in assay [6], in assay [7] and in [8] was inactive.
With `Cc1ncsc1CCCl`, the Potency result in [1], in assay [2], in [3], in assay [4], in assay [5] and in [10] was “inactive” in each case. The Potency result in assay [11], in assay [15], in assay [16], in [18], in [19] and in assay [14] was “inactive” in each case. Further, the call in assay [7], in assay [8] and in assay [9] was inactive. Besides, the max activation in assay [17] is -0.969%.
Consider `CC(=O)[C@H]1CC[C@H]2[C@@H]3CC[C@H]4C[C@H](O)CC[C@]4(C)[C@H]3C(=O)C[C@]12C`, for which the Potency result in [20], in assay [3], in assay [4], in assay [5], in [10] and in [11] was “inactive” in each case. Besides, the Potency entry in assay [15], in assay [12], in [16], in assay [19] and in [14] was “inactive” in each case. The compound was called inactive in [6], in [7], in assay [8] and in assay [9]. In addition, in assay [17], the Potency was 11.2 µM (active).
Take `N#CC(CCc1ccc(Cl)cc1)(Cn1cncn1)c1ccccc1` (centres undefined): the Potency in assay [20] is 61.1 µM (active); in [3], 30.6 µM (active); in assay [5], 54.9 µM (active); in [10], 61.1 µM (active); in assay [15] it was 43.3 µM (active); in assay [16], 48.6 µM (active). Moreover, in assay [13], the Potency was 19.3 µM (active). The Potency entry in [12] and in assay [14] was “inactive” in each case.
With `CC(C(=O)c1ccccc1)N(C)C` (centres undefined), the Potency entry in assay [20], in assay [3], in assay [4], in [5], in [10] and in [11] was “inactive” each time. Moreover, the Potency result in assay [15], in assay [12], in [16], in assay [13] and in assay [14] was “inactive” in each case. In addition, the compound was called inactive in [7].
In the case of `CCN(CC)CCOC(=O)C(C)(c1ccccc1)c1ccccc1`, the Potency entry in assay [1], in assay [2], in assay [3], in [4], in [5] and in assay [11] was “inactive” throughout. In addition, the Potency result in [15], in assay [12] and in assay [14] was “inactive” each time. In addition, the call in [6], in [7], in assay [8] and in assay [9] was inactive. Moreover, the max activation in assay [17] is 7.07%. For the same compound, the values for the Potency in assay [18] and in [19] were 7.94 µM (active) and 8.91 µM (active), respectively.
As for `O=CNC(N1CCN(C(NC=O)C(Cl)(Cl)Cl)CC1)C(Cl)(Cl)Cl` (centres undefined), the Potency result in assay [1], in [2], in assay [3], in assay [4], in assay [5] and in assay [10] was “inactive” throughout. Besides, the Potency entry in [11], in assay [15], in [12], in assay [16] and in assay [14] was “inactive” in each case. Further, the compound was called inactive in assay [6], in [7], in assay [8] and in [9]. In addition, in assay [13], the Potency was 27.3 µM (active).
